# Screens (PubChem BioAssay)
# Most compounds without a hit are left out; they make up all but 10% or so of the library.
# JMJD2A Tudor inh: qHTS Assay for Inhibitors of JMJD2A-Tudor Domain | Lysine-specific demethylase 4A (Homo sapiens), O75164 | AlphaScreen JMJD2A-Tudor / H3K4me3 peptide binding | Potency, µM (doses to about 114 µM), actives largely listed as inhibitors | 390,000 compounds, 4.4% hits; note: nearly all actives have a fitted effect of over 50% in size
# BAZ2B inh: qHTS Assay for Inhibitors of BAZ2B. Potency, µM (top dose mostly 114 µM), hits mostly inhibitors. AlphaScreen BAZ2B-H3K14Ac peptide displacement. 360,000 compounds, 4.4% hits. Bromodomain adjacent to zinc finger domain protein 2B (Homo sapiens), Q9UIF8; note: nearly all actives have a fitted effect of over 60% in size
#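 AlphaScreen luminescence quantifies BAZ2B engagement of H3K14Ac peptide; the protein and biotinylated peptide are both at 50 nM final, buffer PBS pH 7.4 with 0.01% Tween-20, all steps at room temperature.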
# GLS inh: qHTS for Inhibitors of Glutaminase (GLS); Glutaminase kidney isoform, mitochondrial (Homo sapiens), O94925; GLS enzymatic activity, qHTS titration; Potency, µM (titrated, usually from 45.5 µM), usual class: inhibitors; 410,000 compounds, 0.21% hits; AID 624170, 2012
#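 hKGA in 45 mM KH2PO4 (pH 8.2), 0.02% Tween-20 with compound, then 1mM L-Glutamine (stock as added) plus glutamate oxidase/HRP/Amplex red coupling mix. Fluorescence read initially and after 30 min at RT; signal change reflects glutamate formation.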
# HP1b binding inh: HTS for Inhibitors of HP1-beta Chromodomain Interactions with Methylated Histone Tails; Chromobox protein homolog 1 (Homo sapiens), P83916; AlphaScreen HP1-beta / biotin-H3K9me3 peptide binding; Potency, µM (highest dose often 114 µM), usual class: inhibitors; 390,000 compounds, 0.56% hits; AID 540317, 2011; note: nearly all actives have a fitted effect of over 70% in size
# Target sequence (P83916 whole entry, looked up): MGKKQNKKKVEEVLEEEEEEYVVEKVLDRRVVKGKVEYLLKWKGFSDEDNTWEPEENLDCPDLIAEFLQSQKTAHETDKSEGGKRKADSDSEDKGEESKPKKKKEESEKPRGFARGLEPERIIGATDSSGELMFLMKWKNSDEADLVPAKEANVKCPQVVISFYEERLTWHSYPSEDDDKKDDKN
#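 HP1-beta protein (50 nM final) preincubated 30 min at room temperature with biotinylated H3(1-18)K9me3 peptide (50 nM) in PBS pH 7.4, 0.01% Tween-20, then compound added for 30 min. AlphaScreen streptavidin donor/nickel chelate acceptor beads (10 ug/mL final), 30 min dark, luminescence read.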
# G9a block: qHTS Assay for Inhibitors of Histone Lysine Methyltransferase G9a; G9a H3K9 monomethylation, AlphaScreen, 2 h; Histone-lysine N-methyltransferase EHMT2 (Homo sapiens), Q96KQ7; Potency, µM (highest dose often 102 µM), most hits filed as inhibitors; AID 504332, 2011; 350,000 compounds, 8.8% hits; note: nearly all actives have a fitted effect of over 75% in size
# Target sequence (Q96KQ7 913-1193 limits assumed): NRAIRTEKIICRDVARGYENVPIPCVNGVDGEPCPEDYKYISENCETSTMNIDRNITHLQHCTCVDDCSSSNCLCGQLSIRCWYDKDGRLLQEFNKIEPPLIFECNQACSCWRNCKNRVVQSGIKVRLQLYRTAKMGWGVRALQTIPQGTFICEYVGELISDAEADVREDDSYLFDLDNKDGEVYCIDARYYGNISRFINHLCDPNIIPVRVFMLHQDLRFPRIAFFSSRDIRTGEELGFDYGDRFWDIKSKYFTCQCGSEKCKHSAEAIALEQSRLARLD
#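 Signal arises when biotinylated H3K9 peptide, once monomethylated, bridges streptavidin donor and antibody-captured acceptor beads. Enzyme at 20 nM was preincubated 15 min with test compounds; peptide 500 nM and SAM 20 uM then reacted for 2 h.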
# A number is an active result; i = inactive; ? = inconclusive; nt = no result shown; [ ] = dose if it differs, or a comment. Calls come from the whole dose curve; as a rule, active = well fitted curve in the direction sought with a large enough effect; inconclusive = small, poorly fitted or top-dose-only effect, or another doubt; inactive = no such curve, though single readings can be large; an effect the other way counts as inactive or inconclusive.
SMILES,JMJD2A Tudor inh,BAZ2B inh,GLS inh,HP1b binding inh,G9a block
COc1cc(/C=N/Nc2ccc(Cl)c(C(=O)O)c2)ccc1OC(=O)c1ccco1,i,?,i,i,22.4µM
Cc1ccc(NC(=O)COC(=O)CN2C(=O)c3ccccc3C2=O)cc1S(=O)(=O)N(C)C,i,nt,i,i,?
Cn1c(=O)[nH]c(=O)c2c1nc(Br)n2Cc1ccc(Cl)cc1,nt,nt,i,nt,nt
Cc1cc(C)c(OCCn2ccnc2)c(C)c1,i,i,i,i,i
O=C(CC1C(=O)NCCN1Cc1cccc(C(F)(F)F)c1)NCCCOc1cccnc1 (stereo not given),i,i,i,i,?
O=C(Nc1ccc2c(c1)OCO2)[C@@H]1[C@@H]2C(=O)N(C3CCCCC3)C(=O)[C@@H]2C2c3ccccc3C=CN21 (stereo not given in full),nt,i,nt,nt,10µM
NC(=S)N/N=C1/CCSc2ccc3ccccc3c21,i[11.4 µM],50µM,i,?,45µM
COc1ccc(NC(=O)CCC(=O)N/N=C/c2ccncc2)cc1,i,i,i,i,22.4µM
CCCc1nnc(SCC(=O)Nc2ccc(NC(C)=O)cc2)n1-n1cccc1,i,i,i,i,i[0.501 µM]
O=C(O)CCCN=CC1=C(O)CNC1=O,22.4µM,i,i,i,?
O=C(O)CCCN1C(=O)/C(=C\C(Cl)=C\c2ccccc2)SC1=S,50.1µM,50.1µM,i,?,14.1µM
COc1ccc(-c2nc(C#N)c(N3CCCCCC3)o2)cc1,?,28µM,i,i,?
CC(OC(=O)C1CCN(S(=O)(=O)c2ccccc2C(F)(F)F)CC1)C(=O)N(C)Cc1ccccc1 (stereo not given),i,i,i,i,i
Cc1cc(C)cc(OCC(=O)Nc2ccc(N3CCCC3)cc2)c1,?,i,i,i,i
CCNC(=S)NNC(=O)c1cc(-c2cccc(OC)c2)nc2ccccc12,i,i,i,i,40µM
COc1ccc(NC(=O)c2cc(C)nc3c2c(C)nn3-c2cccc(Cl)c2C)c(OC)c1,i,i,i,i,i
CC(C)(C)c1nnc(NC(=O)C2CCN(C(=O)c3ccccc3)CC2)s1,i,nt,nt,i,nt
C#CCOCCOCCOCCNc1nc(N2CCN(C(=O)[C@H](CCCCN)n3cc(C(N)CO)nn3)CC2)nc(N2CCN(C(=O)[C@H](CCC(=O)O)n3cc(C(N)[C@H](C)CC)nn3)CC2)n1 (stereo not given in full),nt,40µM,nt,nt,?
Cc1ccc(Cn2c(SCC(C)C)nc3c2c(=O)[nH]c(=O)n3C)cc1,i,i,i,?,?
COc1ccc(OC)c(CNC(=O)CCc2cn(C)c3ccccc23)c1,?,i,i,i,?
Cc1ccc(NC(=S)N(Cc2ccc(Cl)cc2)Cc2ccc(C(=O)O)cc2)cc1Cl,i,i,i,i,40µM
O=C(NCc1nc2ccccc2[nH]1)c1ccc(Cl)c(S(=O)(=O)N2CCCC2)c1,i,i,i,i,35µM
Cc1ccc(NC(=O)c2ccccc2)cc1,i,i,i,i,i[12.7 µM]
Cc1cccc(NC(=O)CN2CCN(C(=O)c3cc(C4CC4)nn3-c3ccccc3)CC2)c1C,nt,nt,i,nt,nt
COCCN1Cc2cccc(C(=O)Nc3ccc(S(=O)(=O)N4CCCCCC4)cc3)c2C1=O,i,i,i,i,nt
SMILES,JMJD2A Tudor inh,BAZ2B inh,GLS inh,HP1b binding inh,G9a block
COc1cc(/C=C2\COC/C(=C\c3ccc(O)c(OC)c3)C2=O)ccc1O,?,?,i,?,31.6µM
c1csc(C2C3=C(Nc4ncnn42)c2ccccc2OC3)c1 (stereo not given),?,i,i,i,?
O=C1[C@H]2[C@@H]3CCN1CCC[C@@H]2C=C[C@@H]3c1ccc(Br)cc1,nt,nt,i,nt,nt
CCc1ccc(C(c2ccccc2)c2c[nH]c3ccc(C)cc23)s1 (stereo not given),56µM,?,i,?,?
COc1ccc(S(=O)(=O)N2CCN(Cc3cc(OC)c(O)c(OC)c3)CC2)cc1,22.4µM,50.1µM,i,?,7.08µM
COc1ccc(-c2c(C(F)(F)F)nn(C)c2NC(C)=O)cc1,i,i,i,i,nt
COc1ccc(NC(=O)c2ccc(Cl)nc2)cc1S(=O)(=O)N1CCOCC1,i,i,i,i,i[12.7 µM]
CCSc1ncc(/C=N/Nc2ccc([N+](=O)[O-])cc2)n1C,i,i,i,i,?
COc1ccc(Nc2ncc(C(=O)N3CCN(c4ccc(F)cc4)CC3)c3ccccc23)cc1,i,i,i,i,i
CNc1ccc(Br)cc(C(=O)/C=C/c2cccc(Cl)c2Cl)c1=O,45µM,?,i,i,28µM
CC1CCN(C(=O)C2CCN(CC(C)c3ccccc3)CC2)CC1 (stereo not given),?,i,i,?,?
COc1ccc(Nc2c3c(nc4ccc(NC(=O)/C=C/c5cc(OC)c(OC)c(OC)c5)cc24)CCCC3)cc1OC,?,10µM,i,i,16µM
CCN(CC)Cc1cc2[nH]c3c4ccc(Cl)cc4ncc3c2cc1OC,i,i,i,i,45µM
O=S1(=O)CCC(N=Cc2ccc(-c3ccc(Cl)cc3)o2)C1 (stereo not given),i,i,i,i,nt
Cc1ccnc(NC(=O)c2ccc([N+](=O)[O-])o2)c1,i,56.2µM,?,i,i[12.7 µM]
CCN(CC)C(=O)c1sc2nc(N3CCOCC3)c3c(c2c1N)CCCC3,?,i,i,i,8.91µM
CCn1c(SCC(=O)Nc2ccc3c(c2)OCO3)nc2c1c(=O)n(C)c(=O)n2C,i,i,i,i,i[2.33 µM]
O=C(CSc1ccccc1F)Nc1ccc2c(c1)OCO2,i,nt,i,i,nt
C=CCn1cccc(/C=C/C(=O)c2ccc(C(C)(C)C)cc2)c1=S,31.6µM,11.2µM,i,?,?
CC(C)c1ccc(-c2nnc(N)s2)cc1,i,i,i,i,44.7µM
Cc1ccc(C2=N/C(=C\c3cccs3)C(=O)N2Nc2ccccc2)cc1,?,35µM,i,?,?
CCN(CC)CCNC(=O)c1sc2ncccc2c1-n1cccc1,i,i,i,i,i
COC(=O)COn1c(-n2nc(C)cc2C)nc2ccccc2c1=O,?,i,i,i,?
CC(C)c1ccc(-c2nc(N3CCCCCC3)nc3n[nH]c(N)c23)cc1,i,i,i,i,i[12.7 µM]
COc1ccc(NCC(=O)Nc2ccc(Cl)cc2C)c(OC)c1,50µM,50µM,i,?,1.4µM
Cc1nc(N)nc2c1CCCC2,i,i,i,i,i
